Experiment [1] can be described thus: ATG_PBREM_CIS: Attagene CIS-FACTORIAL HepG2 Assay for human Phenobarbital-responsive Enhancer Module (PBREM) (AID 2282955). To be noted: HepG2 PBREM cis-reporter, Attagene multiplexed transcription; actives raise or lower the signal. The gist of the method: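 Cells were transfected with cis-element reporter units and treated for 24 h, after which RNA was extracted and reporter transcripts measured by RT-PCR and capillary electrophoresis.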

In experiment [2] the target is Paired box protein Pax-6 (Homo sapiens) (UniProt P26367). As to the kind of experiment: ATG_Pax6_CIS: Attagene CIS-FACTORIAL HepG2 Assay for human Paired Box 6 (PAX6) (AID 2282956). To be noted: HepG2 CIS-FACTORIAL PAX6 reporter transcription, RNA readout; actives raise or lower the signal. The gist of the method:
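DMSO-referenced bidirectional fits of reporter mRNA fluorescence; HepG2 with transient cis-promoter MRTUs, 24 h post-dose, RT-PCR plus capillary electrophoresis detection.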

Experiment [3] is described as follows: ATG_PXRE_CIS: Attagene CIS-FACTORIAL HepG2 Assay for human Pregnane X Receptor Element (PXRE) (AID 2282957). To be noted: HepG2 Attagene CIS-FACTORIAL PXRE reporter, mRNA; actives raise or lower the signal. Put shortly: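 After a 24 h chemical incubation, total RNA from transfected HepG2 cells was reverse-transcribed and reporter cDNA amplified, FAM-labeled, HpaI-digested and sized by capillary electrophoresis. DMSO served as baseline for bidirectional curve fitting.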

Experiment [4] can be described thus: ATG_PPRE_CIS: Attagene CIS-FACTORIAL HepG2 Assay for human Peroxisome Proliferator-activated Response Element (PPRE) (AID 2282958). To be noted: HepG2 PPRE cis-element reporter, Attagene transcription factor profiling; actives raise or lower the signal. Put shortly: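 In this cell-based multiplex, a PPRE cis element drives a reporter sequence in transiently transfected HepG2 cells. Following 24 h treatment, labeled cDNA amplicons are sized and quantified by capillary electrophoresis, with DMSO defining baseline.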

The nature of experiment [5]: ATG_RORE_CIS: Attagene CIS-FACTORIAL HepG2 Assay for human RAR-related Orphan Receptor Element (RORE) (AID 2282959). To be noted: HepG2 Attagene cis-factorial RORE reporter, mRNA; actives raise or lower the signal. The gist of the method:
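Endogenous factor activity at a cis response element is read as reporter transcript levels in HepG2 cells, 24 h post-dose. Transcripts are quantified by RT-PCR with capillary electrophoresis, and data fitted in both directions against DMSO.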

The nature of experiment [6]: ATG_Sox_CIS: Attagene CIS-FACTORIAL HepG2 Assay for human SRY-box transcription factor (SOX) (AID 2282960). To be noted: HepG2 Attagene cis-factorial SOX reporter, mRNA; actives raise or lower the signal. Put shortly:
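Measures mRNA induction of a SOX1-associated reporter in HepG2 after 24 h dosing. Fluorescently labelled RT-PCR fragments are separated by capillary electrophoresis, and gain or loss relative to DMSO control is fitted.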

Experiment [7] concerns the target Transcription factor Sp1 (Homo sapiens) (UniProt P08047). The experiment can be described thus: ATG_Sp1_CIS: Attagene CIS-FACTORIAL HepG2 Assay for human Specificity Protein 1 (Sp1) (AID 2282961). To be noted: HepG2 Sp1 cis-reporter transcription, actives raise or lower the signal. Put shortly: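 Cells: HepG2, transiently transfected with cis-regulated multiplexed reporters. Exposure: 24 h. Detection: reporter transcripts amplified, fluorescently labeled, restriction-digested and sized by capillary electrophoresis. Analysis: bidirectional fit relative to DMSO.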

Experiment [8] can be described thus: ATG_SREBP_CIS: Attagene CIS-FACTORIAL HepG2 Assay for human Sterol Regulatory Element Binding (SREBP) (AID 2282962). To be noted: HepG2 Attagene cis-factorial SREBP reporter, mRNA; actives raise or lower the signal. Put shortly:
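In this cis-format assay, HepG2 liver cells express reporters controlled by promoter elements responsive to native transcription factors. Exposure lasts 24 h; reporter mRNA fluorescence from capillary electrophoresis gives the signal, fitted bidirectionally against DMSO.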

In experiment [9] the target is Signal transducer and activator of transcription 3 (Homo sapiens) (UniProt P40763). As to the kind of experiment: ATG_STAT3_CIS: Attagene CIS-FACTORIAL HepG2 Assay for human Signal Transducer and Activator of Transcription 3 (STAT3) (AID 2282963). To be noted: HepG2, Attagene cis-factorial STAT3 reporter transcription; actives raise or lower the signal. Put shortly: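 Readout: fluorescent reporter mRNA fragments resolved by capillary electrophoresis. Setup: HepG2 transfected with MRTUs reporting endogenous transcription-factor activity, dosed 24 h. Gain or loss of signal fitted bidirectionally against DMSO control.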
Chain of Signal transducer and activator of transcription 3 (Homo sapiens) (P40763 whole entry, looked up, the tested form may be a part): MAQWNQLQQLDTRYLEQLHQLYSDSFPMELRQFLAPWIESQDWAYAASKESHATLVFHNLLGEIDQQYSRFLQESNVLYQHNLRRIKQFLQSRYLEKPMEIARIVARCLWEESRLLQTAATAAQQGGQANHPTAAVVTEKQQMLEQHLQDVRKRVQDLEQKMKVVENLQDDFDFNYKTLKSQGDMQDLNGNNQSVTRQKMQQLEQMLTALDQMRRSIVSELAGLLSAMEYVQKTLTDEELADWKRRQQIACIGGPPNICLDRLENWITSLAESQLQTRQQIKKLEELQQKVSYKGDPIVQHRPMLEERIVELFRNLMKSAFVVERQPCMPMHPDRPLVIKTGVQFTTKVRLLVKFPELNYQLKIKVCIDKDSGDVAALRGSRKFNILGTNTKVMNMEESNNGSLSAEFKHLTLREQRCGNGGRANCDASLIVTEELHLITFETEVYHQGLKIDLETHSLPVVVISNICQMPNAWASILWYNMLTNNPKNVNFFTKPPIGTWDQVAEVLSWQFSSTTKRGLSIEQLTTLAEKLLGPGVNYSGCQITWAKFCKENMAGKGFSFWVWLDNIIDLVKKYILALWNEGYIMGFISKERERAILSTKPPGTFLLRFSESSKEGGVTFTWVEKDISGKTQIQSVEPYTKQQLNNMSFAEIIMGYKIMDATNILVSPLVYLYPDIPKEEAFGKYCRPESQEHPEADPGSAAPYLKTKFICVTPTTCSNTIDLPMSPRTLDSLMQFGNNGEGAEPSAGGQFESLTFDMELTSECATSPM

Experiment [10] in a line: ATG_TA_CIS: Attagene CIS-FACTORIAL HepG2 Assay for human TA Basal Promoter (AID 2282964). To be noted: HepG2 Attagene CIS-factorial TA basal promoter reporter; actives raise or lower the signal. The gist of the method:
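Read-out: fluorescent reporter-transcript fragments resolved by capillary electrophoresis after RT-PCR and HpaI digestion. Source: HepG2 cells carrying transiently transfected multi-reporter cis constructs, treated 24 h. Endpoint fitted bidirectionally relative to DMSO.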

The nature of experiment [11]: ATG_TCF_b_cat_CIS: Attagene CIS-FACTORIAL HepG2 Assay for human T-Cell-Factor with beta-catenin (TCF/b-cat) (AID 2282965). To be noted: HepG2 TCF/beta-catenin cis-reporter transcription, actives raise or lower the signal. Put shortly:
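HepG2, transient MRTU transfection, cis-element-driven reporters (endogenous TFs). 24 h compound exposure. Readout: reporter mRNA by RT-PCR + 6-FAM primer extension, HpaI digest, capillary electrophoresis. Gain/loss fit vs DMSO baseline.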

Experiment [12] can be described thus: ATG_TAL_CIS: Attagene CIS-FACTORIAL HepG2 Assay for human TAL Basal Promoter (AID 2282966).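 Further: background control endpoint measuring basal TAL promoter reporter mRNA not a specific factor.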 To be noted: HepG2 Attagene cis-factorial TAL promoter reporter; actives raise or lower the signal. Put shortly:
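Basal-promoter background-control endpoint from a multiplexed HepG2 reporter panel. Cells were exposed 24 h, then reporter mRNA was read by RT-PCR/CE fluorescence and fitted in both directions relative to DMSO.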

A short description of experiment [13]: ATG_VDRE_CIS: Attagene CIS-FACTORIAL HepG2 Assay for human Vitamin D Receptor Element (VDRE) (AID 2282968). To be noted: HepG2 VDRE cis-reporter transcription, actives raise or lower the signal. Put shortly:
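Transient MRTU transfection of HepG2, 24 h compound exposure. Readout: reporter transcripts via RT-PCR and capillary electrophoresis, fluorescence. Bidirectional fit vs DMSO.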

Experiment [14] has as its target Nuclear receptor subfamily 1 group I member 3 (Homo sapiens) (UniProt Q14994). The experiment can be described thus: ATG_CAR_TRANS: Attagene TRANS-FACTORIAL HepG2 Assay for human Constitutive Androstane Receptor (CAR) (AID 2282969; active means hit-call score of the fitted dose curve at least 0.9, where 1 is the maximum;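 further: activators raise reporter mRNA above DMSO so AC50 marks induction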). To be noted: HepG2 Attagene TRANS-FACTORIAL CAR reporter. Put shortly: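 Transiently transfected HepG2, multiplex TRANS reporters (CAR-Gal4 chimera driving GAL4-UAS reporter). 24 h dosing. Readout: reporter transcript by RT-PCR + capillary electrophoresis, fluorescence intensity; positive direction vs DMSO.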

The target of experiment [15] is X-box-binding protein 1 (Homo sapiens) (UniProt P17861). The experiment can be described thus: ATG_Xbp1_CIS: Attagene CIS-FACTORIAL HepG2 Assay for human X-box Binding Protein 1 (XBP1) (AID 2282972). To be noted: HepG2 XBP1 cis-element reporter, Attagene multiplex; actives raise or lower the signal. The gist of the method: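 Changes in reporter transcript abundance, read by RT-PCR and capillary electrophoresis, reflect endogenous transcription factor activity. Transfected HepG2 cells received compound for 24 hours; DMSO defined baseline for bidirectional analysis.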
Chain of X-box-binding protein 1 (Homo sapiens) (P17861 whole entry, looked up): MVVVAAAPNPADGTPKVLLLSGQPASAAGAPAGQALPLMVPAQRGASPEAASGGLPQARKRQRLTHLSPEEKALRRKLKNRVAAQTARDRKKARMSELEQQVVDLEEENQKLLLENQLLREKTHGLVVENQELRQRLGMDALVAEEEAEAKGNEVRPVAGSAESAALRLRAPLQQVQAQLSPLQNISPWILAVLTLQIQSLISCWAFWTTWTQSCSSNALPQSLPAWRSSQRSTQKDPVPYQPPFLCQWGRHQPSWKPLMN

The nature of experiment [16]: ATG_GAL4_TRANS: Attagene TRANS-FACTORIAL HepG2 Assay for GAL4 (Internal Marker) (AID 2282976; active means hit-call score of the fitted dose curve at least 0.9, where 1 is the maximum). To be noted: HepG2 Attagene TRANS GAL4 internal marker reporter. Put shortly: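 Background-control readout: GAL4-UAS reporter transcript in transiently transfected HepG2 cells after 24 h compound exposure. Measured by RT-PCR, 6-FAM primer extension, HpaI digest and capillary electrophoresis; gain-of-signal fit versus DMSO.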

A short description of experiment [17]: ATG_TGFb_CIS: Attagene CIS-FACTORIAL HepG2 Assay for human Transforming Growth Factor (TGF) (AID 2282967). To be noted: HepG2 Attagene CIS TGFb reporter, mRNA transcription; actives raise or lower the signal. The gist of the method:
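Transient MRTU transfection of HepG2 (FuGene 6). Dose 24 h. TriZol RNA, oligo(dT) RT, PCR, 6-FAM primer extension, HpaI cut, CE. Bidirectional fit, DMSO = baseline.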

Experiment [18] has as its target Estrogen receptor (Homo sapiens) (UniProt P03372). As to the kind of experiment: ATG_ERa_TRANS: Attagene TRANS-FACTORIAL HepG2 Assay for human Estrogen Receptor alpha (ERa) (AID 2282970; active means hit-call score of the fitted dose curve at least 0.9, where 1 is the maximum). To be noted: HepG2 Attagene TRANS ERa GAL4 reporter, mRNA. The gist of the method:
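Gal4-fusion ERa transactivation, measured as reporter transcript level in transiently transfected HepG2 cells. Exposure 24 h; RT-PCR plus capillary electrophoresis with fluorescence detection.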

Experiment [19] deals with Steroid hormone receptor ERR1 (Homo sapiens) (UniProt P11474). The experiment can be described thus: ATG_ERRa_TRANS: Attagene TRANS-FACTORIAL HepG2 Assay for human Estrogen-Related Receptor alpha (ERRa) (AID 2282971; active means hit-call score of the fitted dose curve at least 0.9, where 1 is the maximum). To be noted: HepG2 Attagene TRANS reporter, ERRa transactivation. The gist of the method: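 HepG2 cells transiently transfected with GAL4-UAS reporter units and chimeric NR-Gal4 constructs; after 24 hour compound incubation, reporter mRNA quantified by RT-PCR, fluorescent labelling and capillary electrophoresis, gain of signal versus DMSO.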
Chain of Steroid hormone receptor ERR1 (Homo sapiens) (P11474 whole entry, looked up, the tested form may be a part): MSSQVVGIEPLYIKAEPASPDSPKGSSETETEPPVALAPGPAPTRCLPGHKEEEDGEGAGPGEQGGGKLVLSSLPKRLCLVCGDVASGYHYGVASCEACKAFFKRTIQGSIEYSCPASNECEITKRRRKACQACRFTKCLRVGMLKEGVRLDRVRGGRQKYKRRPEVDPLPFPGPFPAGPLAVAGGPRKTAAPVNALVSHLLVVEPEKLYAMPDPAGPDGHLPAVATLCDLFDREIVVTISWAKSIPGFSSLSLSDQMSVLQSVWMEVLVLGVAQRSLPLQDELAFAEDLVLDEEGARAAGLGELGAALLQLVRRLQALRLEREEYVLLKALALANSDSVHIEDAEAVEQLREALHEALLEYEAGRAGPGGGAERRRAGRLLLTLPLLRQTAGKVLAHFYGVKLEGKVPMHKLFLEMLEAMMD

The nature of experiment [20]: ATG_M_19_TRANS: Attagene TRANS-FACTORIAL HepG2 Assay for M19 Transcription Factor (Internal Marker) (AID 2282974; active means hit-call score of the fitted dose curve at least 0.9, where 1 is the maximum). To be noted: HepG2 Attagene TRANS-FACTORIAL M19 internal marker reporter. The gist of the method: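 Reporter mRNA induction was measured in transfected HepG2 cells 24 h after dosing. Endpoint fitted upward relative to DMSO and serves as a background control within the multiplexed TRANS panel.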

Results filed as inconclusive are left out. Calls of active or inactive are those of the source. How the source made its calls, unless noted: active means hit-call score of the fitted dose curve at least 0.9, where 1 is the maximum; inactive means score below 0.9.

As usually defined, the AC50 is the concentration giving half of the maximal activity seen.

Chain of Transcription factor Sp1 (Homo sapiens) (P08047 whole entry, looked up): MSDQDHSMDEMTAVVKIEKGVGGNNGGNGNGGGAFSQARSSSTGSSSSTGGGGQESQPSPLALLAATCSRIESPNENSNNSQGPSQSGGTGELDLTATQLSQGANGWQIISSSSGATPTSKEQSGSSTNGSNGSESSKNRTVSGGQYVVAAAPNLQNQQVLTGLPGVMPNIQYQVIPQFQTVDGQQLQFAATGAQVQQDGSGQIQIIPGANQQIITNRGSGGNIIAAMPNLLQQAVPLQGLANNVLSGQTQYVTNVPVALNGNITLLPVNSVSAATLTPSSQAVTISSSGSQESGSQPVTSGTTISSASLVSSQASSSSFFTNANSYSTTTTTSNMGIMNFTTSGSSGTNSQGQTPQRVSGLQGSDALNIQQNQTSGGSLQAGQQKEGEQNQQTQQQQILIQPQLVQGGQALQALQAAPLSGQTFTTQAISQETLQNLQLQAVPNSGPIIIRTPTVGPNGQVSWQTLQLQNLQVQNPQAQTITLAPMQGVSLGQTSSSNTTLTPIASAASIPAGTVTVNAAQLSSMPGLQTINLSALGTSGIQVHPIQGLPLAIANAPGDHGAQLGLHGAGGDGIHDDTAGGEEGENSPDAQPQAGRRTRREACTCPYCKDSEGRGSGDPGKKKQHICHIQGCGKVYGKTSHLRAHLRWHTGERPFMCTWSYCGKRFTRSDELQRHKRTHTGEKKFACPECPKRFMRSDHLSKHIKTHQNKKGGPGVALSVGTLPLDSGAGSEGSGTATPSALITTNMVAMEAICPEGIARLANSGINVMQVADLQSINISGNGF
Chain of Paired box protein Pax-6 (Homo sapiens) (P26367 whole entry, looked up): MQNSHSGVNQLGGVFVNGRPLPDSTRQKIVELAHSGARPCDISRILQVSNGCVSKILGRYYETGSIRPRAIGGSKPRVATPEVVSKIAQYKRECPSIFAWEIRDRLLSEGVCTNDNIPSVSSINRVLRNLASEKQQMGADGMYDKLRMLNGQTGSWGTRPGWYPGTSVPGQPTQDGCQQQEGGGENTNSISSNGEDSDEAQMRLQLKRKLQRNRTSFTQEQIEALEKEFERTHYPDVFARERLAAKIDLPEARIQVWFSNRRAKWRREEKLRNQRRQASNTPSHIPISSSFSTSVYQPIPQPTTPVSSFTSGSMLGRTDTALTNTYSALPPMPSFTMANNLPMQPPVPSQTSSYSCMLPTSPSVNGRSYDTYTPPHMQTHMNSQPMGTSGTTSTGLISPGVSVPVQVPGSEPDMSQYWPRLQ
Chain of Estrogen receptor (Homo sapiens) (P03372 whole entry, looked up, the tested form may be a part): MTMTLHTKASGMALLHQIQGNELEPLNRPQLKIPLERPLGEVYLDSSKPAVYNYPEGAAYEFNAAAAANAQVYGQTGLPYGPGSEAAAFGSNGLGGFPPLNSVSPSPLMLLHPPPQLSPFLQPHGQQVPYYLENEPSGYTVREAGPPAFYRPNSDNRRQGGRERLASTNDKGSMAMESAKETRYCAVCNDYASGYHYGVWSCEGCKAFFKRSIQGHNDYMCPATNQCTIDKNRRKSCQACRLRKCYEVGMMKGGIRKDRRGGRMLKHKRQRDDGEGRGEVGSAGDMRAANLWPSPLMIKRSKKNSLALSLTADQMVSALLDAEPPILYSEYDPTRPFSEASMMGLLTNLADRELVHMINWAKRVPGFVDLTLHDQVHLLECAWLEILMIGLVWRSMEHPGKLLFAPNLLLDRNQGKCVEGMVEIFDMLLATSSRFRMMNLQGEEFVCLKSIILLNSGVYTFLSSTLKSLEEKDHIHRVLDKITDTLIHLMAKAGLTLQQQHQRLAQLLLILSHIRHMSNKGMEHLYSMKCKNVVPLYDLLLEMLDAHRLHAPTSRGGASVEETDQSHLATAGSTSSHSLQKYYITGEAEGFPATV
Chain of Nuclear receptor subfamily 1 group I member 3 (Homo sapiens) (Q14994 whole entry, looked up, the tested form may be a part): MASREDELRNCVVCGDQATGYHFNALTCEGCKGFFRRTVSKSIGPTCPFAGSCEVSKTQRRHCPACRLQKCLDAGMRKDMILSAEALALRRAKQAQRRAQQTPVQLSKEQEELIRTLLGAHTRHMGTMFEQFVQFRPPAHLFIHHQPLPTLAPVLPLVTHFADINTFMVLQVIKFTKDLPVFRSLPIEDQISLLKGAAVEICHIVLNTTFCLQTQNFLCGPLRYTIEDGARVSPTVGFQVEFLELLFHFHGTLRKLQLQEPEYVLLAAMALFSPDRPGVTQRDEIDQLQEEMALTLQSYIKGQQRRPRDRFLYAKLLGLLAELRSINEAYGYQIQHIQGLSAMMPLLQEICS

Take `C=CC(=O)OCC(C)OCC(C)OCC(C)OC(=O)C=C` (centres undefined): the result in [1], in experiment [4], in experiment [6], in experiment [7], in [9] and in experiment [10] was inactive. The call in [12], in experiment [14], in experiment [15] and in experiment [16] was inactive. The concentration at half-maximal activity (AC50) is 64.5 µM (active) in experiment [2]; 2.25 µM (active) in experiment [3]; 44.5 µM (active) in experiment [5]; 100 µM (active) in experiment [8]; 71.5 µM (active) in experiment [11]; 6.27 µM (active) in experiment [13].
Consider `CC(Cl)COP(=O)(OCC(C)Cl)OCC(C)Cl` (centres undefined), for which the result in experiment [1], in [2], in experiment [4], in [5], in experiment [6] and in [7] was inactive. For the same compound, the compound was called inactive in experiment [8], in experiment [9], in [10], in experiment [11], in experiment [12] and in experiment [17]. The call in [14], in experiment [18], in [19], in experiment [15], in experiment [20] and in experiment [16] was inactive. Besides, the AC50 in experiment [3] was 4.13 µM (active).
As to `CC(C)(CO)C(O)C(=O)NCCCO` (centres undefined), the outcome in [1], in experiment [2], in experiment [3], in experiment [4], in [5] and in experiment [6] was inactive. In addition, the result in experiment [7], in [8], in experiment [9], in experiment [10], in [11] and in experiment [12] was inactive. Moreover, the compound was classed as inactive in [17].
With `N=C1C=CC(=C(c2ccc(N)cc2)c2ccc(N)cc2)C=C1`, the result in experiment [1], in experiment [4], in experiment [5], in experiment [6], in experiment [7] and in [9] was inactive. In addition, the call in [12], in experiment [17], in experiment [18], in experiment [20] and in experiment [16] was inactive. The AC50 was 37.8 µM (active) in [2]; 56.6 µM (active) in [3]; 26 µM (active) in [8]; 81.3 µM (active) in experiment [10]; 26.5 µM (active) in experiment [11].

The values above are taken from PubChem BioAssay (EPA / NIEHS).
